SMILES strings stand for the structures. Results filed as inconclusive are left out. A call without a number means that no potency is given here. Calls of active or inactive are those of the source. Calls follow the shape of the dose curve; as a rule, active = well fitted curve in either direction with a large enough effect; inconclusive = small, poorly fitted or top-dose-only effect; inactive = no such curve, though single readings can be large or run the other way.

We go through 36 compounds from PubChem BioAssay AID2113 (National Center for Advancing Translational Sciences (NCATS), 2009).
Potency is read from the fitted curve at half-maximal effect.

This test has as its target Lysosomal alpha-glucosidase (Homo sapiens) (UniProt P10253). In words: Confirmation of Inhibitors and Activators of Human alpha-Glucosidase From Spleen Homogenate.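 As to potency: fluorescence of 4-methylumbelliferone released from a fluorogenic glucopyranoside substrate at pH 5.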 The settings on record: alpha-glucosidase enzyme activity; series mostly up to 60.5 µM. The essentials: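 Fluorogenic assay using human spleen homogenate (1 ug) as enzyme source with 1 mM 4-methylumbelliferyl-alpha-D-glucopyranoside, pH 5.0 citrate buffer, 40 min at 37 C. 4-MU read (Ex 365/Em 440) after NaOH/glycine stop; AC50 from Hill fits.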
In the case of `CC(=O)c1ccc(N2CCN(S(=O)(=O)c3ccc4c(c3)CC(C)N4C(C)=O)CC2)cc1` (stereo unspecified), the Potency result is “inactive”.

Turning to `CC(C)Cn1c(SCC(=O)N2CCN(S(=O)(=O)c3ccccc3)CC2)nc2ccccc21`, the Potency result is “inactive”.

Turning to `CCCN1CNc2c(c(=O)[nH]c(=S)n2-c2ccc(Cl)cc2)C1`, the Potency result is “inactive”.

As for `O=c1oc2cc(O)ccc2cc1-c1nc2c(s1)CCc1ccccc1-2`, the Potency is 31.6 µM (active).

`COc1cc2cc(CN(Cc3nnnn3Cc3ccccc3)CC3CCCO3)c(=O)[nH]c2cc1OC` (stereo unspecified): the Potency entry is “inactive”.

For the compound `CCC(C)NC(=O)CCC(=O)Nc1ccc2nc(N3CCOCC3)cc(C)c2c1` (stereo unspecified), the Potency entry is “inactive”.

For `CCCN1CNc2c(c(=O)[nH]c(=S)n2CCc2cc(Cl)ccc2Cl)C1`, the Potency was 14.1 µM (active).

On to `COc1ccccc1NC(=O)c1ccc(Br)o1`, for which the Potency result was “inactive”.

As to `CC1CCc2nc(-c3cc4ccc(O)cc4oc3=O)sc2C1` (stereo unspecified), the Potency entry was “inactive”.

In the case of `O=C(Nc1nnc(-c2cccc(F)c2)s1)Nc1ccccc1F`, the Potency result was “inactive”.

For the compound `O=C(NN=C1c2ccccc2-c2ccccc21)c1cccc(S(=O)(=O)N2CCOCC2)c1`, the Potency entry is “inactive”.

For the compound `COc1cc(-c2cc(N3C(=O)Nc4ccccc4N3O)n[nH]2)cc(OC)c1OC`, the Potency entry was “inactive”.

On to `CCCN1CNc2c(c(=O)[nH]c(=S)n2CCc2ccc(C)cc2)C1`, for which the Potency is 25.1 µM (active).

On to `CCNc1sc(C(=O)c2cccs2)c(N)c1-c1nc2ccccc2s1`, for which the Potency result is “inactive”.

For the compound `CN(CCO)S(=O)(=O)c1ccc2c(c1)C(=NN)c1cc(S(=O)(=O)N(C)CCO)ccc1-2`, the Potency result is “inactive”.

With `Cc1nc(-n2nnc(CO)c2CO)nc2c1CCC2`, the Potency result is “inactive”.

For `COc1ccc(CCn2c3c(c(=O)[nH]c2=O)C(NC(=O)c2cccs2)(C(F)(F)F)C(=O)N3)cc1OC` (stereo unspecified), the Potency entry was “inactive”.

`C(=C/c1ccc2ccccc2n1)/c1ccc2c(c1)OCO2`: the Potency result is “inactive”.

`CC(=O)N1CCN(c2ccc(NS(=O)(=O)c3ccc4c(c3)CC(=O)N4)cc2)CC1`: the Potency entry is “inactive”.

With `CC(=O)c1ccc(N2CCN(S(=O)(=O)c3ccc4c(c3)CCCC(=O)N4)CC2)cc1`, the Potency entry is “inactive”.

As to `CCc1ccc(-c2nc(-c3cc4ccc(OC(C)=O)cc4oc3=O)sc2C)cc1`, the Potency entry was “inactive”.

Turning to `CCCN1CNc2c(c(=O)[nH]c(=S)n2CCc2c(Cl)cccc2Cl)C1`, the Potency was 35.5 µM (active).

As to `CC1(C)CC(=O)c2cc(C(=O)NCc3ccco3)c(=O)n(-c3ccc(Cl)cc3)c2C1`, the Potency entry was “inactive”.

On to `OCCNc1nc(-c2cccs2)nc2ccccc12`, for which the Potency entry was “inactive”.

For the compound `Cc1ccccc1S(=O)(=O)N1CCOCC1`, the Potency result is “inactive”.

For the compound `Cc1ccc2nc(-c3ccccc3N)[nH]c2c1`, the Potency entry was “inactive”.

Turning to `OC[C@H]1NC[C@H](O)[C@@H](O)[C@H]1O`, the Potency entry is “inactive”.

For the compound `CCCN1CNc2c(c(=O)[nH]c(=S)n2CCc2cccc(Cl)c2)C1`, the Potency was 12.6 µM (active).

`CSc1ccccc1NC(=O)CN(C)CC(=O)NCc1ccccc1`: the Potency result was “inactive”.

Consider `Cc1noc(C)c1S(=O)(=O)N(CC(=O)N1CCc2ccccc21)c1ccc(C(C)C)cc1`, for which the Potency result was “inactive”.

`CCCN1CNc2c(c(=O)[nH]c(=S)n2CCC(C)(C)C)C1`: the Potency result was “inactive”.

Consider `CC1CCc2nc(-c3cc4c(ccc5ccccc54)oc3=O)sc2C1` (stereo unspecified), for which the Potency result was “inactive”.

As for `COc1ccc(CCn2c(=S)[nH]c(=O)c3[nH]cnc32)cc1OC`, the Potency result was “inactive”.

As for `CC(=O)c1ccc(N2CCN(S(=O)(=O)c3ccc4c(c3)C(=O)OC4)CC2)cc1`, the Potency result is “inactive”.

With `O=S(=O)(c1ccc2c(c1)C(=NNc1ccccc1)c1cc(S(=O)(=O)N3CCOCC3)ccc1-2)N1CCOCC1`, the Potency entry was “inactive”.

`CCc1sc(-c2cc3ccc(O)cc3oc2=O)nc1-c1cc(C)ccc1C`: the Potency entry is “inactive”.
